Results reported in PubChem BioAssay AID1224817 (Yan Lab, Georgia Cancer Center, Augusta University, 2016).
Screen size: about 2,000 compounds; about 25 (1%) were called active. The sample holds actives, similar compounds and a random draw of the others, so the mix is not that of the screen.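 Rule for the calls: active = log2 luciferase ratio at or below -0.5849, meaning signal at two thirds of solvent-only control or lower; inactive = the rest.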

Experiment: eIF4E expression suppression, luciferase knock-in reporter – cell-based, HT1080, primary screen (AID 1224817);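 note: luciferase reports endogenous eIF4E expression since it is co-expressed from the native EIF4E locus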
Details: HT1080 EIF4E-luc2 knock-in reporter, 16 h, at 2.5 µM, active compounds read low

log2 luciferase activity ratio, inactive:
OC(Cc1cccnc1)(c1ccccc1)c1ccccc1 -0.0482
CN(C)CCCN=c1c2ccccc2n(C)c2[nH]c(=O)n(C)c(=O)c12 -0.0932
CN1CCN(CC(=O)N2c3ccccc3Sc3cc4ccccc4cc32)CC1 0.0693
O=C(O)C1CC[N-]CC1.O=C(O)C1CC[N-]CC1.[Cl][Pt+2]([Cl])([Cl])[Cl] -0.241
N[C@H](C(=O)O)[C@H]1ON=C(Cl)[C@@H]1O -0.333
COc1cccc2[nH]c(-c3ccccn3)nc12 1.75
OC(Cc1ccccc1)(Cc1ccccc1)c1ccccc1 -0.0177
CC(=O)Nc1ccc(-c2cc(C(=O)O)c3cc4ccccc4cc3n2)cc1 0.356
COc1nc(N)nc2c1ncn2C1CC(O)C(CO)O1 (stereo not given) 0.0307
Cc1ccc(C2(C)CC/C(=N/N=C3/CCC(C)(c4ccc(C)c(C)c4)c4cc(C)c(C)cc43)c3cc(C)c(C)cc32)cc1C (stereo not given) 0.135
COc1ccc2c(c1)O[C@H]1c3ccc(O)cc3OC[C@@H]21 0.161
CC(C)(N=NC(C)(C)C1=NCCN1)C1=NCCN1 -0.215
CC12CCC3c4ccc(O)cc4CCC3C1C/C(=N\O)C2O (stereo not given) -0.14
NNC(=O)C(O)C(O)C(=O)NN (stereo not given) 0.225
O=C(O)C1C(C(=O)O)C(C(=O)O)C1C(=O)O (stereo not given) -0.115
Cc1ccccc1C(=N)c1ccccc1Cc1cccc2ccccc12 0.0556
CCCCSCc1nc2nc(Cl)c(Cl)nc2[nH]1 -0.0768
CC(C)(C)c1ccc(CN2CCN(C(c3ccccc3)c3ccc(Cl)cc3)CC2)cc1 (stereo not given) -0.0054
O=C(O)C1CC[N-]CC1.O=C(O)C1CC[N-]CC1.[NH2-].[NH2-].[Pt+4] 0.578
Cc1cc(N2CCCCC2)nc2ccc(Cc3ccc4nc(N5CCCCC5)cc(C)c4c3)cc12 0.559
C/C=C/c1cc2c(c(=O)o1)C(=O)[C@@H](O)[C@H](C)O2 0.166
NCc1ccc(C(=O)O)cc1 0.304
O=C1c2ccccc2C(=O)N1CCCSc1ccccc1 0.412
CCCCCC[C@H]([C@H](C)O)n1cnc2c(N)ncnc21 -0.0979
CN(C)CCN(c1ccccn1)c1ccccn1 -0.0299
O=C(O)CC(Sc1ccccc1)c1ccccc1 (stereo not given) 0.113
COC(=O)[C@]1(C)CCC[C@]2(C)C3=CC(=O)[C@@]4(C(C)C)O[C@H]4[C@]3(O)CC[C@@H]12 -0.359
O=C(O)c1cccc(CN2CCCCC2)c1 0.0092
O=C(O)CSCC(=O)c1ccccc1 -0.355
COc1ccc(/C=N/NC(=O)O)cc1 0.161
Cc1ncc(COP(=O)(O)O)c(C)c1O 0.148
N=C(N)SCCN1CCCCC1 0.0135
COC(=O)C1OC(SCCN)C(O)C(O)C1O (stereo not given) 0.246

log2 luciferase activity ratio, active:
C=C1C(=O)OC2C1C(OC(=O)/C(C)=C/C)CC(O)(CCl)C1C(OC(C)=O)C=C(C)C21O (stereo not given) -1.14
NCC(=O)Nc1ccccc1 -0.679
